Here are results for 8 molecules from PubChem BioAssay (NCI).

About 83,000 compounds went through this panel and 20% of them were active in at least one assay; those are over-represented in the sample as a whole.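 Single-dose data. Exposure time 48 hours. Values below 10 considered active.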 A number with no mark means an inactive call. Active and inactive are the calls of the source.

Common to all, as to test: NCI-60 one-dose screen, 48 h (100 = growth as untreated, 0 = no growth, -100 = all killed)
Holding throughout (conditions): 10 µM unless noted

In assay [1] the test system is HCT-15 colon.
Assay [2] concerns HT29 colon.
The subject of assay [3] is SNB-75 CNS.
In assay [4] the test system is SNB-19 CNS.
Assay [5] has as its system U251 CNS.
The test system of assay [6] is SK-MEL-5 melanoma.
Assay [7] has as its system UACC-62 melanoma.
In assay [8] the test system is LOX IMVI melanoma.
The subject of assay [9] is SK-MEL-28 melanoma.
Assay [10] has as its system SK-MEL-2 melanoma.
Assay [11] has as its system EKVX NSCLC.
Assay [12] deals with SN12C renal.
In assay [13] the test system is UO-31 renal.
Assay [14] deals with TK-10 renal.
The subject of assay [15] is ACHN renal.
The test system of assay [16] is CAKI-1 renal.
Assay [17] concerns CCRF-CEM leukemia.
For assay [18], the system named is MOLT-4 leukemia.
The test system of assay [19] is A498 renal.

As to `CC1=C(C(=O)/C=C/c2c[nH]c3ccccc23)C(c2ccccc2)NC(=S)N1` (centres undefined), the growth in [1] is 101%; in assay [2], 106%; in [3] it was 65.5%; in assay [4], 91.7%; in assay [5], 101%; in [6], 98.3%. Also, the growth in assay [7] is 83.6%; in assay [8], 94.3%; in [9], 104%; in [10], 99.2%; in assay [11] it was 85.1%; in assay [12], 91.6%. For the same molecule, the growth in assay [13] was 63.9%; in assay [14] it was 135%; in [15], 93.5%; in assay [16], 77.8%; in [17] it was 103%; in assay [18], 101%.

In the case of `CC/C(=C\c1ccc(OC)cc1)C(=O)c1ccc(OC)cc1`, the growth is 92.7% in assay [1]; 90.3% in assay [2]; 77.3% in assay [3]; 85.7% in [4]; 91.7% in [5]; 101% in assay [6]. The growth is 78.7% in [7]; 95.1% in assay [8]; 106% in assay [9]; 96% in assay [10]; 103% in assay [11]; 91.8% in assay [12]. Moreover, the growth was 81.1% in assay [13]; 91.9% in assay [14]; 96.9% in assay [15]; 69.6% in assay [16]; 103% in assay [19]; 45.6% in [17]. Further, the growth in assay [18] is 91.5%.

Take `O=S(=O)(NCCNc1nccc(-c2c(-c3cccc(F)c3)nc3sccn23)n1)c1ccccc1`: the growth was 25.8% in assay [1]; 23.2% in [2]; 71.5% in assay [3]; 55.9% in [4]; 44% in assay [5]; 19.1% in assay [6]. In addition, the growth in [7] was 24.9%; in assay [8], 36.3%; in [9] it was 54.3%; in assay [10], 51.8%; in assay [11] it was 53.3%; in [12], 40.3%. Moreover, the growth in assay [13] was 15.4%; in assay [14], 59.5%; in assay [15], 26%; in assay [16], 39.1%; in assay [17], 33.6%; in assay [18], 16.6%.

For the molecule `NC(=S)N1N=C(c2ccccc2)CC1c1cn(-c2ccccc2)nc1-c1ccc(OCc2ccccc2)cc1` (centres undefined), the growth in [1] is 106%; in assay [2] it was 95.9%; in [3] it was 95.1%; in assay [4], 97.3%; in assay [5] it was 97%; in [6], 99.4%. The growth in [7] is 86.3%; in assay [8] it was 99.3%; in assay [9] it was 112%; in assay [10], 90.4%; in assay [11], 78.3%; in assay [12] it was 93.2%. Besides, the growth in [13] is 84.7%; in assay [14], 102%; in assay [15], 100%; in [16] it was 92.7%; in assay [19] it was 94.5%; in [17], 103%. Besides, the growth in assay [18] was 98.7%.

For `COc1ccc(C(=O)/C=C/c2cc3ccccc3n3nnnc23)cc1`, the growth is 97.3% in assay [1]; 110% in assay [2]; 98.3% in assay [3]; 99.1% in assay [4]; 101% in [5]; 103% in assay [6]. Moreover, the growth in assay [7] is 97.7%; in assay [8], 104%; in assay [9], 110%; in [10], 106%; in [11], 99.9%; in assay [12], 102%. For the same molecule, the growth in [13] was 90.8%; in assay [14] it was 104%; in assay [15], 106%; in assay [16], 88.8%; in assay [17] it was 101%; in assay [18], 103%.

For the molecule `COc1cc(C=O)ccc1OC1OC(COC(C)=O)C(OC(C)=O)C(OC(C)=O)C1OC(C)=O` (centres undefined), the growth in [1] was 99.3%; in assay [2], 105%; in [3] it was 106%; in assay [4] it was 103%; in [5], 94.2%; in assay [6], 98.2%. The growth was 100% in assay [7]; 103% in assay [8]; 110% in assay [9]; 98.6% in [10]; 99.9% in assay [11]; 97.9% in assay [12]. Also, the growth in assay [13] is 93.1%; in assay [14] it was 107%; in [15], 107%; in [16], 98.8%; in assay [17], 54.9%; in assay [18], 110%.

Turning to `C#Cc1cccc(NC(=O)c2cccc(NC(=O)CCl)c2)c1`, the growth was -63.4% [8.25 µM] (active) in [1]; -7.83% [8.25 µM] (active) in assay [2]; -21.9% [8.25 µM] (active) in [3]; 11.5% [8.25 µM] in assay [4]; -93.7% [8.25 µM] (active) in assay [5]; -93.8% [8.25 µM] (active) in assay [6]. Moreover, the growth in [7] is -33.7% [8.25 µM] (active); in [8] it was -89% [8.25 µM] (active); in [9], 37.4% [8.25 µM]; in assay [10], 30.8% [8.25 µM]; in assay [11] it was 86.1% [8.25 µM]; in [13], -98.9% [8.25 µM] (active). Also, the growth was -72.4% [8.25 µM] (active) in [14]; -96.8% [8.25 µM] (active) in assay [15]; 0.818% [8.25 µM] (active) in assay [16]; 46.6% [8.25 µM] in assay [19]; 8.26% [8.25 µM] (active) in [17].

For `c1ccc(-c2c(-c3ccccc3)[n+](Cc3ccc4ccccc4c3)c(-c3cccc4ccccc34)n2Cc2ccc3ccccc3c2)cc1`, the growth in assay [1] is -52.9% (active); in assay [2], -49.7% (active); in assay [3] it was -57.9% (active); in assay [4], -68.9% (active); in [5], -94.9% (active); in assay [6], -98.4% (active). Also, the growth in [7] is -64.8% (active); in assay [8], -98.9% (active); in assay [9], -71.8% (active); in assay [10] it was -77.9% (active); in assay [11], -10.9% (active); in [13], -93.5% (active). In addition, the growth in assay [14] was -78% (active); in [15] it was -100% (active); in assay [16], -97.2% (active); in assay [17], 1.74% (active); in assay [18], -25.8% (active).
